For 40 sequences, sensor-assay potency score (higher = more potent) results are on record in the OligoGym collection.
Further: reference of the scale not given here.

For one assay, the target named is NUP54. Kind of assay: pooled miR-30 sensor sort-seq; sequence = guide strand. To be noted: shRNA.
As to TACATTTACAGTAAGGGTCTGG, the sensor-assay potency score (higher = more potent) was found to be 0.14.

Consider TAAACCAGTACTAGTTCCCGTT, for which the sensor-assay potency score (higher = more potent) is -0.284.

TTCCTGTTTGATTAGGACCTGT gave a sensor-assay potency score (higher = more potent) of 0.0888.

ATAAATAACAACTTCTGTCTGA came in with a sensor-assay potency score (higher = more potent) of 1.09.

Consider TACAGATGTAGTTTGATTCTTT, for which the sensor-assay potency score (higher = more potent) is 0.197.

In the case of TAATGTAGTTTGCTGCTGCTGC, the sensor-assay potency score (higher = more potent) came out at 0.262.

TTCTAGATCGTCTTTAATGATG: the sensor-assay potency score (higher = more potent) was -1.29.

For TAAATAACAACTTCTGTCTGAT, the sensor-assay potency score (higher = more potent) was 0.552.

Sequence TTGTTGTTTCAAATGCTGCTTG returned a sensor-assay potency score (higher = more potent) of 0.0156.

Take TATATCTTCTAGATCGTCTTTA: the sensor-assay potency score (higher = more potent) was 0.519.

As to TAACAGATCTGCATCTATGTAA, the sensor-assay potency score (higher = more potent) was 0.386.

Another assay has as its target NUTF2. The description is as above. To be noted: shRNA.
Take TAATAGGAACATCTGGTGGAAC: the sensor-assay potency score (higher = more potent) was -1.27.

As for TACTAGAGCAACTTGTCAGTAG, the sensor-assay potency score (higher = more potent) is 0.355.

Consider TGCAACTAGTCTAGCATCCAAA, for which the sensor-assay potency score (higher = more potent) is -1.42.

For TACAACACAAACTTCTCCCGTC, the sensor-assay potency score (higher = more potent) was 0.549.

As for TTTTGCATTACTTAAGTCTTTC, the sensor-assay potency score (higher = more potent) was -0.669.

As to TTCTTTAATAGGAACATCTGGT, the sensor-assay potency score (higher = more potent) is -0.647.

For the sequence TATCATTATCAAATAACTGGTA, the sensor-assay potency score (higher = more potent) was 0.126.

Turning to TTTAATAGGAACATCTGGTGGA, the sensor-assay potency score (higher = more potent) is 0.705.

Consider TTCTCCTTCACTTCTTTGGGTT, for which the sensor-assay potency score (higher = more potent) was -0.477.

Consider TAGTAATGTTGAATGAAGCTGG, for which the sensor-assay potency score (higher = more potent) worked out at 0.656.

For the sequence TTAATAGGAACATCTGGTGGAA, the sensor-assay potency score (higher = more potent) was -0.0861.

The next assay deals with NXF3. Described as above. The note with it: shRNA.
As for TTCATAGTGAAACTCAACTGGG, the sensor-assay potency score (higher = more potent) is -0.55.

TTACAGGTTGGTAACCTCTTGT yielded a sensor-assay potency score (higher = more potent) of 0.125.

Regarding AATCTTGCCACTGACATTCTTC, the sensor-assay potency score (higher = more potent) was -0.451.

With TTGACAAAGATTGATATCTTTT, the sensor-assay potency score (higher = more potent) was -1.25.

In the case of TAATTTGGGGAACAATTCCAGG, the sensor-assay potency score (higher = more potent) is -1.33.

For TGCTCTTCTTTGAACAACTTGA, the sensor-assay potency score (higher = more potent) is -0.684.

Consider TTATCTGCTCCACCTTTTCTGA, for which the sensor-assay potency score (higher = more potent) is -1.35.

TTGAACAACTTGATCAGTGTGA: the sensor-assay potency score (higher = more potent) was found to be 0.976.

On to TTGCTCTTCTTTGAACAACTTG, for which the sensor-assay potency score (higher = more potent) was -0.818.

In the case of TGCATCTCCATCTTGCTGCTGA, the sensor-assay potency score (higher = more potent) was -0.136.

For the sequence TTTTCTGACTTCAGCTCCCTGT, the sensor-assay potency score (higher = more potent) is -0.506.

The sequence TTCTTCAACATCTCAGATCCAA displayed a sensor-assay potency score (higher = more potent) of 0.0512.

The target of another assay is NXF5. The description is as above. The note with it: shRNA.
Regarding TCTTTCAGTGATCTTCAGGGTG, the sensor-assay potency score (higher = more potent) was -0.168.

Take TACATAGGCAGACTGGTCCGAG: the sensor-assay potency score (higher = more potent) is -0.391.

As to TTCGTGGACATTTTGTGTGCTT, the sensor-assay potency score (higher = more potent) is -0.318.

Consider TTTCTTTCAGTGATCTTCAGGG, for which the sensor-assay potency score (higher = more potent) worked out at 0.16.

TTTTGTGTGCTTTAGCAGCTTC gave a sensor-assay potency score (higher = more potent) of 0.239.

In the case of TTGAAGTACTTGCACAAGTTGC, the sensor-assay potency score (higher = more potent) is -0.882.
